High-throughput results (PubChem)
Pf growth 48h: Primary qHTS for delayed death inhibitors of the malarial parasite plastid, 48 hour incubation; P. falciparum luciferase growth in erythrocytes, 48 h; Potency, µM (doses to about 28.7 µM), most hits filed as inhibitors; 5.9% of 310,000 active; AID 504832, 2011; active = well fitted inhibition curve with a large enough effect; inconclusive = small, poorly fitted or top-dose-only effect, or another doubt; inactive = no such curve, though single readings can be large or run the other way
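In quantitative HTS format, infected erythrocytes bearing luciferase-reporter parasites were treated for a single generation at 37 C. Luminescence after adding detection reagent served as the growth measure.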
Shiga toxin inh: A qHTS for Small Molecule Inhibitors of Shiga Toxin | AID 2315, 2010 | Vero cells, Shiga toxin protein synthesis inhibition reporter | inhibition, % at 38.7 µM | 9.2% of 290,000 active; in the data active = inhibition mostly above about 28%, no sharp cut-off; inactive = mostly below about 43%
SARS PLP yeast: qHTS of Yeast-based Assay for SARS-CoV PLP; S. cerevisiae expressing SARS-CoV PLpro, growth rescue; Potency, µM (titrated, usually from 32.9 µM), actives largely listed as activators; 0.19% of 330,000 active; note: nearly all actives have a fitted effect of over 55% in size
NS1 function inh: qHTS Assay for Inhibitors of Influenza NS1 Protein Function; Potency, µM (series often up to 46.1 µM); 0.4% of 270,000 active; AID 2326, 2010; note: actives are rising curves; nearly all actives have a fitted effect of over 50% in size
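Recovery from NS1-induced slow growth read by OD600 in budding yeast switched to galactose assay medium (pH 6.0, -URA) at 1:100 dilution. Compound 23 nl per well; the matching strain lacking NS1 serves as control.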
CHX counter: Cycloheximide Counterscreen for Small Molecule Inhibitors of Shiga Toxin; cell reporter, cycloheximide protein synthesis inhibition counterscreen; 12% of 300,000 active; AID 2314, 2010; max response, %; in the data active = max response mostly above about 13%, no sharp cut-off; inactive = mostly below about 14%; note: read at 38.3 µM for the half of the compounds with a filed dose
Pf growth 96h: Primary qHTS for delayed death inhibitors of the malarial parasite plastid, 96 hour incubation; 6.9% of 320,000 active; Potency, µM (top dose mostly 28.7 µM), hits mostly inhibitors; P. falciparum luciferase reporter growth, 96 h; AID 504834, 2011; active = well fitted inhibition curve with a large enough effect; inconclusive = small, poorly fitted or top-dose-only effect, or another doubt; inactive = no such curve, though single readings can be large or run the other way
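Two-generation exposure (96 h) targets delayed-death phenotype. Reporter parasites carrying integrated firefly luciferase, in red cells at 2% hematocrit and 0.05% parasitemia final, kept at 37 C, 5% CO2; luminescence loss indicates inhibition.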
A number is an active result; – = inactive; ? = inconclusive; · = no result given; [ ] = another dose, or the depositor's remark. Hits are enriched below; roughly 21% of the tested compounds scored in any of these assays. Unless noted, calls come from the whole dose curve.

SMILES	Pf growth 48h	Shiga toxin inh	SARS PLP yeast	NS1 function inh	CHX counter	Pf growth 96h
COc1cccc(CN(C(=O)c2cc3ccccc3oc2=O)C2CC2)c1	–	78.1	–	–	25.6	·
O=C(CN1C(=O)CNC1=O)Nc1cccc(C(F)(F)F)c1	–	–	–	–	–	·
CCCCOc1ccc(-c2cc(C(=O)NNC(=S)NCC)c3ccccc3n2)cc1	?	–	–	–	–	·
O=C(CSc1nnc(-c2cccs2)n1C1CC1)NC1CCS(=O)(=O)C1 (stereo not drawn)	–	·	–	·	·	–
Oc1ccc(CN2CCCc3ccccc32)c2cccnc12	13.1µM	–	–	–	–	–
CCC(C)(C)NC(=O)C(c1ccncc1)N(Cc1cccs1)C(=O)Cn1nnc2ccccc21 (stereo not drawn)	?	–	–	–	–	11.7µM
Cc1ccc(S(=O)(=O)N2CCOCC2)cc1C(=O)Nc1cc(Cl)ccc1N1CCOCC1	4.65µM	·	–	·	·	?
CN1C(=O)C(=Cc2ccc(N3CCCCCC3)o2)C(=O)N(C)C1=S	–	–	–	–	–	·
O=C1N(c2ccccc2C(F)(F)F)O[C@]1(c1ccccc1)C1CCCCC1	?	·	–	·	·	1µM
COc1cccc(N=Nc2c(O)[nH]c(=S)[nH]c2=O)c1	–	46.8	–	–	30.9	?
C/C(=N\Nc1nc(C)cc(-c2ccccc2)n1)c1cccc(N)c1	?	23.0	–	–	16.4	?
CCOC(=O)c1cc(-c2ccc(C)o2)n[nH]1	–	–	–	–	–	·
Cc1cccc(NC(=S)NNC(=O)c2csc3c2CCC(C)C3)c1 (stereo not drawn)	–	–	–	–	–	·
CCC(C)NC(=O)c1ccccc1NS(=O)(=O)c1ccc(OC)c(OC)c1 (stereo not drawn)	–	–	–	–	–	–
O=c1c2c(ncn2C2CCCC2)n(Cc2ccccc2)c(=O)n1CCOc1ccccc1	17µM	–	–	–	–	?
Cc1c(C(=O)N(C)c2ccc(Cl)cc2)cnn1-c1ccccc1	–	·	–	–	49.8	?
S=c1[nH]nc(-c2ccccn2)n1/N=C/c1cccc2ccccc12	–	–	–	–	–	–
COc1ccc(N2CCN(C(c3ccccc3OC)c3nnnn3C3CCCC3)CC2)cc1 (stereo not drawn)	15µM	–	–	–	–	·
O=C(NCCN1CCOCC1)c1ccc(-c2ccccc2)cc1	–	–	–	–	24.6	–
Cc1cccn2cc(-c3ccc4c(c3)NC(=O)CO4)nc12	–	60.9	–	–	31.1	–
CC(=O)OCC(=O)[C@@]1(O)CCC2C3CCC4=CC(=O)CC[C@]4(C)C3=CC[C@@]21C (stereo partly drawn)	–	·	·	·	·	–
O=C(O)c1ccc(Nc2nc(-c3cccnc3)cs2)cc1	–	–	–	–	–	–
CCOc1ccc2nc(-c3ccccc3)[nH]c2c1	–	71	–	–	35	–
CCOC(=O)N1CCN(CCC(=O)Nc2cccc(Cl)c2C)CC1	?	·	–	–	–	–
O=C(NCc1cccs1)c1ccccc1F	–	–	–	–	12	–
SMILES	Pf growth 48h	Shiga toxin inh	SARS PLP yeast	NS1 function inh	CHX counter	Pf growth 96h
CC1CCCN(C(=O)c2cc3ccccc3cc2O)C1 (stereo not drawn)	?	–	–	–	–	?
O=S(=O)(/N=C(/Nc1cccc2ccccc12)c1ccccc1)c1ccc(Br)cc1	–	–	?	–	–	4.15µM
Cc1ccc(S(=O)(=O)Nc2ccccc2C(=O)NCC2CCCO2)cc1 (stereo not drawn)	–	–	–	–	–	?
CN(C)c1ccc(/C=N\NC(=O)c2csnn2)cc1	–	32	–	–	18	–
O=C(CSc1ccc(F)cc1)Nc1cccc(S(=O)(=O)N2CCOCC2)c1	·	·	–	·	·	·
O=C1Nc2ccccc2S/C1=C/c1cccs1	–	62	–	–	28	–
COc1cccc(COCC(O)CN2CCC(C(N)=O)CC2)c1 (stereo not drawn)	?	–	–	–	–	–
NC(=O)NNc1cccc(Cl)n1	–	–	–	–	–	–[1.15 µM]
Cc1c(NC(=S)N2CCN(c3cccc(Cl)c3)CC2)c(=O)n(-c2ccccc2)n1C	–	–	–	–	–	–
Cc1ccc(OCCC(=O)OCC(=O)Nc2ccc(F)cc2)cc1	–	·	–	·	·	–
Nc1ccc(C(=O)OCC(=O)Nc2ccc([N+](=O)[O-])cc2C(F)(F)F)cc1	–	–	–	–	–	–
CC(O)CN(Cc1cccc(Cl)c1)CC(C)O (stereo not drawn)	–	–	–	–	–	–
Cc1cc(/C=N/NC(=O)Cn2c3ccccc3c(=O)c3ccccc32)c(C)n1-c1ccccc1	?	–	–	–	–	?
